Assay results published in the supplement of paper PMC11732987, “Enantioselective OTUD7B fragment discovery through chemoproteomics screening and high-throughput optimisation” (Communications Chemistry, 2025).

Legend:
Assay in all cases: log2 ratio of Biotin-Ahx-Ub-VS probe labelling (fragment/DMSO); higher = less target engagement (more negative = stronger competition), active = hit call of the paper (q ≤ 0.05, log2 ratio ≤ -1)
Conditions in all cases: compound concentration: 200 uM; treatment time: 3 h
USP42 = target: T1, USP42 (UniProt Q9H9J4)
T1 sequence (whole entry): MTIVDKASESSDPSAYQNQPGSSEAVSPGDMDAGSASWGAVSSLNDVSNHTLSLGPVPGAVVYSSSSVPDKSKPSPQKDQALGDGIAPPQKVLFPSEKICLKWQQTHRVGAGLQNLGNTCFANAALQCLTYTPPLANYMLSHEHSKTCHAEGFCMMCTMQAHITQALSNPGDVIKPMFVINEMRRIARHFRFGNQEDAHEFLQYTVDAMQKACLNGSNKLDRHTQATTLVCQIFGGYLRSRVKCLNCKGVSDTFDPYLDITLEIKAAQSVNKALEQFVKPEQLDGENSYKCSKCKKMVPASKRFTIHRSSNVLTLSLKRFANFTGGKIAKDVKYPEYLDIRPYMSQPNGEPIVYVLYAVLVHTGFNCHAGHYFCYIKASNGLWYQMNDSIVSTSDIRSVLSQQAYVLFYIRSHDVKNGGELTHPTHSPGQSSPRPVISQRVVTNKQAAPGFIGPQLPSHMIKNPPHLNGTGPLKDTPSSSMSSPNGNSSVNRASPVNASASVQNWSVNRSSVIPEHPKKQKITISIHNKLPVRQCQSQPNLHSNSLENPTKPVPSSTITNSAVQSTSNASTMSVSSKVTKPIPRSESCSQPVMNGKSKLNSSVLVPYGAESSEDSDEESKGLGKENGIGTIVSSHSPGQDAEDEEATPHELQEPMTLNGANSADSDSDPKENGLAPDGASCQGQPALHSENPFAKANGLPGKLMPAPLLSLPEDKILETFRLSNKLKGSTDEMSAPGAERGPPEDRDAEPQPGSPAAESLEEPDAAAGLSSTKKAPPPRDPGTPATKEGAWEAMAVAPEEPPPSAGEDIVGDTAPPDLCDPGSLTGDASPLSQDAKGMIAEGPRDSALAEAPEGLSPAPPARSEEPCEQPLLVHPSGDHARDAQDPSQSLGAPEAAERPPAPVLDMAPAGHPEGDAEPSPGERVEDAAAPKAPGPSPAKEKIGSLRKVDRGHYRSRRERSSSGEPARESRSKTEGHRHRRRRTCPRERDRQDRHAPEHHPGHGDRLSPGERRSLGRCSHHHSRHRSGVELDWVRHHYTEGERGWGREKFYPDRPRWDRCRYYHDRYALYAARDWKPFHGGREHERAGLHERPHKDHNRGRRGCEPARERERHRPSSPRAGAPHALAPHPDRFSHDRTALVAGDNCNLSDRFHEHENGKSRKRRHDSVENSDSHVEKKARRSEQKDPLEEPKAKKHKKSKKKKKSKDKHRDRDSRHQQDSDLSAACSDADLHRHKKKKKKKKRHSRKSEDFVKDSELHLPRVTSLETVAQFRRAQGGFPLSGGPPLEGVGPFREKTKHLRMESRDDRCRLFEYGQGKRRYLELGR
How it was run: (§1)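 Using Biotin-Ahx-Ub-VS at 0.5 µM final for 1 h, DUBs were labelled in HEK293T lysate (495 µg per sample) that had first been treated in triplicate with fragment at 200 µM or vehicle for 3 h. NeutrAvidin enrichment, LysC and trypsin digestion and diaPASEF LC-MS/MS followed. Spectronaut label-free quantities were global-median-normalised. Values are average log2 fragment/vehicle ratios by unpaired t-test, using proteins with ≥2 unique peptides.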

USP46 = USP46 (UniProt P62068)
USP46, sequence (P62068 whole entry): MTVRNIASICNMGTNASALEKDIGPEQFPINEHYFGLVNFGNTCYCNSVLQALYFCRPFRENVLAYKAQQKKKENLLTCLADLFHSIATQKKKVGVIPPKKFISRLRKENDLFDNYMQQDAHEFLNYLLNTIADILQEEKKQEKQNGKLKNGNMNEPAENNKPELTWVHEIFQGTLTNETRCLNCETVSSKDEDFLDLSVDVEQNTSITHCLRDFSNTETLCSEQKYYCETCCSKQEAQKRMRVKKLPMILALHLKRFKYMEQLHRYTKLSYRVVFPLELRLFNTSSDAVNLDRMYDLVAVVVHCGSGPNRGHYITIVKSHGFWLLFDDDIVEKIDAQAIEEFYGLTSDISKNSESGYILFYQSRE
How it was run: as §1

USP47 = target: T2, USP47 (UniProt Q96K76)
T2 sequence (whole entry): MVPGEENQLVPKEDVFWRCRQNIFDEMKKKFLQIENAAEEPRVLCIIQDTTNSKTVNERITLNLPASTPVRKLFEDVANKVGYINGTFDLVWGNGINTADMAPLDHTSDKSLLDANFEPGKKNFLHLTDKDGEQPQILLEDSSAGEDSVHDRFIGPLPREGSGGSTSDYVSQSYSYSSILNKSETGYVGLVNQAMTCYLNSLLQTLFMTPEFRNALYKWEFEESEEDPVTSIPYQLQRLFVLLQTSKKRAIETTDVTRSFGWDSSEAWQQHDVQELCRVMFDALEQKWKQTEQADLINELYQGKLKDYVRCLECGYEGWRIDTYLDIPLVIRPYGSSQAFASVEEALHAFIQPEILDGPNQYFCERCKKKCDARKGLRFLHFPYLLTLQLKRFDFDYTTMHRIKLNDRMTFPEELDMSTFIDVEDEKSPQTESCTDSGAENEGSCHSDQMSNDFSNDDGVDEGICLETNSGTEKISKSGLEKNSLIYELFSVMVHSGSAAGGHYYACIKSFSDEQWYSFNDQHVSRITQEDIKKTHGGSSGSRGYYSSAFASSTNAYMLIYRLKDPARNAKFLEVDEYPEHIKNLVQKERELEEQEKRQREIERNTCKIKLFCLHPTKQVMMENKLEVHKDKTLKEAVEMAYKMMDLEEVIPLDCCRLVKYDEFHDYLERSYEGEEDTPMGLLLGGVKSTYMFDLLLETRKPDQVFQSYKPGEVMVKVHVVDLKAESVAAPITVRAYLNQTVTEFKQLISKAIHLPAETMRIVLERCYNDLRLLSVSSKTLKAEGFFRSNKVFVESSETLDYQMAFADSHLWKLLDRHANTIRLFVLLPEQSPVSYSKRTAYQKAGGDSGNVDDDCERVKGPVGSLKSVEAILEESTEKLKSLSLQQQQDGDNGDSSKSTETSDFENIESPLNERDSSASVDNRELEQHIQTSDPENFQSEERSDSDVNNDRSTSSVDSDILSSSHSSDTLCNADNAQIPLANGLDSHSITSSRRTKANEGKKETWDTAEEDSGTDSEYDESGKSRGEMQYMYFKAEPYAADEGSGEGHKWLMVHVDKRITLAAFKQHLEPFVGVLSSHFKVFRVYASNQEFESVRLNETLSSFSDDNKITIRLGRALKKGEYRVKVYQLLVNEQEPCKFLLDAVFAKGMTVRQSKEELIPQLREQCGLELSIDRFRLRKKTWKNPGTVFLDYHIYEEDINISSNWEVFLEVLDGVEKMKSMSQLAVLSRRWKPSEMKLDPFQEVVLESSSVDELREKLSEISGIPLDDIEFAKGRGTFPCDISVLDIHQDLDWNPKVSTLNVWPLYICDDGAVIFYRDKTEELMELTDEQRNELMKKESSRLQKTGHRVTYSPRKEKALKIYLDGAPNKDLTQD
How it was run: as §1

USP48 = target: T3, USP48 (UniProt Q86UV5)
T3 sequence (whole entry): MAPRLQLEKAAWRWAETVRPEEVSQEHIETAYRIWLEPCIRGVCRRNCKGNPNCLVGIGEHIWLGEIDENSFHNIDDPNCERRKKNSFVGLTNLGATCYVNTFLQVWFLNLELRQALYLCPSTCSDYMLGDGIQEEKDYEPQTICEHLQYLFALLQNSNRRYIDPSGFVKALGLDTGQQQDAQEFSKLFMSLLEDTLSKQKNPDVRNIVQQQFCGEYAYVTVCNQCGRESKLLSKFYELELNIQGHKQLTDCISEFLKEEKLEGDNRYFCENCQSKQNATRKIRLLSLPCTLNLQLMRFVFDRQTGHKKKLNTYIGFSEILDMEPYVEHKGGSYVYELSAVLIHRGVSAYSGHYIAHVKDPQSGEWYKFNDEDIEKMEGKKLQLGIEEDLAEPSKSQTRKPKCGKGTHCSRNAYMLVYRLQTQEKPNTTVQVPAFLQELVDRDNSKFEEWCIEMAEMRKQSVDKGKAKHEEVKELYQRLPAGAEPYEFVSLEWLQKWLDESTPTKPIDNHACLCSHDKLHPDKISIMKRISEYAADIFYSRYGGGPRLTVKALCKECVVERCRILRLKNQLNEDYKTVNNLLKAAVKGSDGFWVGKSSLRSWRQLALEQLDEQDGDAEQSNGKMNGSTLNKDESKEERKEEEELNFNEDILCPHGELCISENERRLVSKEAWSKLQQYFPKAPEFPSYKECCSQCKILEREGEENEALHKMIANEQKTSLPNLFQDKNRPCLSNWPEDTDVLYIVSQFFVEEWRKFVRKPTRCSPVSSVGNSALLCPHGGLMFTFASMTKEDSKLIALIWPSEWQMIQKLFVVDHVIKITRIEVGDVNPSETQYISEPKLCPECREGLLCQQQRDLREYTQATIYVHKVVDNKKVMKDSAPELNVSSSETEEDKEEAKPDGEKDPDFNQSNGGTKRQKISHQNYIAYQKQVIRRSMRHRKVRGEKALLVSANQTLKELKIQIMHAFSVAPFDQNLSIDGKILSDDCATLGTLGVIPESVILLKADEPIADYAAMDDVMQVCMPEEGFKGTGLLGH
How it was run: as §1

USP5 = target: T4, USP5 (UniProt P45974)
T4 sequence (whole entry): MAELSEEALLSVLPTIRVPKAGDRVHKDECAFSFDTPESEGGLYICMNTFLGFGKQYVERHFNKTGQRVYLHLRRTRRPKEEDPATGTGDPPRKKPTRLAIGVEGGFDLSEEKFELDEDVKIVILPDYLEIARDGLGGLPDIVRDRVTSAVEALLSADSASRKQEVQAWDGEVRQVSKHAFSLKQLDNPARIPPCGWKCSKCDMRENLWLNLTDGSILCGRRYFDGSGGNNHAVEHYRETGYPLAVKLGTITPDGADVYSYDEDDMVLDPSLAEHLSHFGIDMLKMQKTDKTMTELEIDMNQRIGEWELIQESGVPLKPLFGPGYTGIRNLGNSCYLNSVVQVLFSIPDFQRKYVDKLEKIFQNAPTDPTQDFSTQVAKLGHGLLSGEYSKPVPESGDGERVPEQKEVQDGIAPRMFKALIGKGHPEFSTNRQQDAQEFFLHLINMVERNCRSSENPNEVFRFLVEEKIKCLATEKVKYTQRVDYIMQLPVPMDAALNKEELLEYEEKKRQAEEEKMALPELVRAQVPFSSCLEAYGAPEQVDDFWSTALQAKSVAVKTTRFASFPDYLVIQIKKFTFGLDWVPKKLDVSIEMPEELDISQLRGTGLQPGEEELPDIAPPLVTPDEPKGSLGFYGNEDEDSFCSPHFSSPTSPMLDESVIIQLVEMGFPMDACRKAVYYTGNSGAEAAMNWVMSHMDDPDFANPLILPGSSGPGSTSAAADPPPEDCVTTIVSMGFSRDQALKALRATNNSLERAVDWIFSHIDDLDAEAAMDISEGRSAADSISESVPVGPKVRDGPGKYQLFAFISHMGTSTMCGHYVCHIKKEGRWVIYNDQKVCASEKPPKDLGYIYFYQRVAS
How it was run: as §1

USP54 = USP54 (UniProt Q70EL1)
USP54, sequence (Q70EL1 whole entry): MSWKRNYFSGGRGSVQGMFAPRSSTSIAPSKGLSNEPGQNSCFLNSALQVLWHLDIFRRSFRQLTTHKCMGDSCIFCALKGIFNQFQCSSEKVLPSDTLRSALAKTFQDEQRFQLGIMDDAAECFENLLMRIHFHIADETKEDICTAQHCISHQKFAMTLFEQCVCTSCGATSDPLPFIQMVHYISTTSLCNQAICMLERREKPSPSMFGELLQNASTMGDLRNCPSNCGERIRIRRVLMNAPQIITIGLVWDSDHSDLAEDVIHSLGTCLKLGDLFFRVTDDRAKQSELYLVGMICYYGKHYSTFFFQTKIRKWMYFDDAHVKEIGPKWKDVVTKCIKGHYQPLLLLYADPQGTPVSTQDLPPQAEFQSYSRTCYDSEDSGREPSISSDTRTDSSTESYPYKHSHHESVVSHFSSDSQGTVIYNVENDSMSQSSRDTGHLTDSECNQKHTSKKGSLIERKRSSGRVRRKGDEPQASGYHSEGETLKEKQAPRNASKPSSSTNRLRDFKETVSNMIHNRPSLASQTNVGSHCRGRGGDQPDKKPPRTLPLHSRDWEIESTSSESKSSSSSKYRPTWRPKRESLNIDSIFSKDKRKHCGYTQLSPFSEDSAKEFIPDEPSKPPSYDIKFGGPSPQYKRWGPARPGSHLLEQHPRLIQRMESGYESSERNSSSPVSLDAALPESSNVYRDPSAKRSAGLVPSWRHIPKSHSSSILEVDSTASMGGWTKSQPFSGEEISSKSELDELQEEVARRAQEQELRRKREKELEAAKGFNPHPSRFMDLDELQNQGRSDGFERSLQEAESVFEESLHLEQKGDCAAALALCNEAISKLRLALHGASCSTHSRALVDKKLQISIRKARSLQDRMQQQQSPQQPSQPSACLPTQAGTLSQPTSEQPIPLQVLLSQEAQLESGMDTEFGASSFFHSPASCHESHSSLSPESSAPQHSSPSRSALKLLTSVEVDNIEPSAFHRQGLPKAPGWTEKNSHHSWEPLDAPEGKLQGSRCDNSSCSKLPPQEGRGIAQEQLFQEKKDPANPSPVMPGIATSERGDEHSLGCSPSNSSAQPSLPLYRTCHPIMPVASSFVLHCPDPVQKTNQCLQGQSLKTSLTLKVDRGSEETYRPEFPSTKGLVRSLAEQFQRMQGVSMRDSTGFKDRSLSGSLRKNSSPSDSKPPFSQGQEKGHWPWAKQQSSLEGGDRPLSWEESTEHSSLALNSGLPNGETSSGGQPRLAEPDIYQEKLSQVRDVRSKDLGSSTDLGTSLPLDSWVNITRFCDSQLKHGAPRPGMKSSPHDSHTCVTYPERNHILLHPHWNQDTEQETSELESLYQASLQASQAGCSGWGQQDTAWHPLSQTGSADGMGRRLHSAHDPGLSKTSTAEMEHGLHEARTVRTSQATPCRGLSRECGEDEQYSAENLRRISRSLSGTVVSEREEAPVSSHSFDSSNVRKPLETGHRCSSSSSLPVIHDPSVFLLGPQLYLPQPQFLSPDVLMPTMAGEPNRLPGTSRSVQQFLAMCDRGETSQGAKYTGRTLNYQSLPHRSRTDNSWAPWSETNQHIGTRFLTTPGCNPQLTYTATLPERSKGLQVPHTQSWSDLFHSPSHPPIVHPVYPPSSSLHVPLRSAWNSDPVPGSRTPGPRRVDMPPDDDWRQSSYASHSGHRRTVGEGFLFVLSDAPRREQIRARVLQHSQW
How it was run: as §1

USP7 = USP7 (UniProt Q93009)
USP7, sequence (Q93009 whole entry, looked up): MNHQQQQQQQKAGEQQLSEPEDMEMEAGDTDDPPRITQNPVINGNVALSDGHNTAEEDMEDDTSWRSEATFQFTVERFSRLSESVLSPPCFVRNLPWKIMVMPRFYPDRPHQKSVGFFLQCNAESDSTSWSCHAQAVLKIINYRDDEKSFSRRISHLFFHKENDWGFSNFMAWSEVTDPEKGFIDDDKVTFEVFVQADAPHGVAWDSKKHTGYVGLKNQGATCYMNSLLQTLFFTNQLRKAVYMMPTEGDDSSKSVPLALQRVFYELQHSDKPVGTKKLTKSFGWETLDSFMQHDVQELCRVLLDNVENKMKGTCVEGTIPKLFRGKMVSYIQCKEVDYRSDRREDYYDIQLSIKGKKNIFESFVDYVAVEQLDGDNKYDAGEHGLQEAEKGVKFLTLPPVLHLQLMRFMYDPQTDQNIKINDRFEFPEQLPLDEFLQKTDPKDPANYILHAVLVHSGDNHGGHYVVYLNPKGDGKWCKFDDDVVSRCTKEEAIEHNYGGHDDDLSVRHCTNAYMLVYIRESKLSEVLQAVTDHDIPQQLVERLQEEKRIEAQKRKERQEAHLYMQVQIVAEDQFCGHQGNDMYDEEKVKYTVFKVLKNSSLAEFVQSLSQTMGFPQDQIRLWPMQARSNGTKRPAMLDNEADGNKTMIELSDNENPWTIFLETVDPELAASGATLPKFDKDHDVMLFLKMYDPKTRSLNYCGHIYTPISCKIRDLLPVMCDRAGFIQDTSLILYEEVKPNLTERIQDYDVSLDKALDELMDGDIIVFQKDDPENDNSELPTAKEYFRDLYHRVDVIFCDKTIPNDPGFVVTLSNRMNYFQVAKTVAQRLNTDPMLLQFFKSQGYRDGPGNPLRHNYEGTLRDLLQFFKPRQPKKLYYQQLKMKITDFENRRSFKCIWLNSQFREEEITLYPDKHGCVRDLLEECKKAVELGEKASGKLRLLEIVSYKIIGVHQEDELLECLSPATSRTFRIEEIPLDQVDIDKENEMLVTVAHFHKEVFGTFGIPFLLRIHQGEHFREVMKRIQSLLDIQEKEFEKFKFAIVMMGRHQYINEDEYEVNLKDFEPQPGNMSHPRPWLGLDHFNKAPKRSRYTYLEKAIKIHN
How it was run: as §1

USP8 = target: T5, USP8 (UniProt P40818)
T5 sequence (whole entry): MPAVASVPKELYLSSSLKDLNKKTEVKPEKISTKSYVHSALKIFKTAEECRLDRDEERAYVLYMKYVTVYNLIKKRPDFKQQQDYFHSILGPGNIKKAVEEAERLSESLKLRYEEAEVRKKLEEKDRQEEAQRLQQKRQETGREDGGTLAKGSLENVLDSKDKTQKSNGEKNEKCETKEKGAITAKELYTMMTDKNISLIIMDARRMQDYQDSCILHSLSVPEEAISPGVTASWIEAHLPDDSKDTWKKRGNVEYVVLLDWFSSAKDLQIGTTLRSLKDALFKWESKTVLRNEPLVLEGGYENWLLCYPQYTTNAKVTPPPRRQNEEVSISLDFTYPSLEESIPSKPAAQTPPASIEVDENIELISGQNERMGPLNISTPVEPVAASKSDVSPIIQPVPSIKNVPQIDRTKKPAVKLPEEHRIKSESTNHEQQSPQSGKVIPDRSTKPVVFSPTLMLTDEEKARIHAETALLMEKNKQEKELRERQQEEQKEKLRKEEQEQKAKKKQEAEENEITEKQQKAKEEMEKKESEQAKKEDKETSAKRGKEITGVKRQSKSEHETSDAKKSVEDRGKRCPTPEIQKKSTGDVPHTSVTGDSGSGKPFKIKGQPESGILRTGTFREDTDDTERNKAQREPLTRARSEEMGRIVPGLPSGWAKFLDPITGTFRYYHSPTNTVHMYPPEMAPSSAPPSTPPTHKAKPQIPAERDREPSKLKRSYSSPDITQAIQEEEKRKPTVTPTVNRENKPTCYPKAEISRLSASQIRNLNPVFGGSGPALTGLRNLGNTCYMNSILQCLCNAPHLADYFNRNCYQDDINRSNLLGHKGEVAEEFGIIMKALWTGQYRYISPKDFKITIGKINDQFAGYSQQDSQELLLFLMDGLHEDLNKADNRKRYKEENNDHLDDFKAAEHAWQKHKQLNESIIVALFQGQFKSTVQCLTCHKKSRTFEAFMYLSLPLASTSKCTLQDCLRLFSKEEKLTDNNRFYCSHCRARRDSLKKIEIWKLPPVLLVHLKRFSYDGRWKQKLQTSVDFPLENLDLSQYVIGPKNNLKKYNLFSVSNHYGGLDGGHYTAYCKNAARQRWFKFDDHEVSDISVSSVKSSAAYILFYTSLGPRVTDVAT
How it was run: as §1

Measured: log2 ratio of Biotin-Ahx-Ub-VS probe labelling

O=C(CCl)N1CCOC2(CCC2)C1
inactive: USP42 0.183 | USP46 0.171 | USP47 -0.386 | USP48 -0.474 | USP5 0.109 | USP54 -0.395 | USP7 0.0903 | USP8 -0.347
